In the library only some 2.4% were active in any assay of this set; here they are far more common.
Pol iota inh: DNA polymerase iota (human) inhibition; Pol iota fluorescent replication assay, 10 min; Potency, µM (top dose mostly 115 µM), inactives show at the highest dose activity, negative = inhibition, hits mostly inhibitors; hit rate 1% among 390,000
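Pol iota at 10 nM preincubated 15 min with compounds at room temperature; reaction started with fluorescent substrate, 50 nM final. Fluorescence read kinetically at 0 and 10 min; buffer-only wells as negative control.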
Pol beta inh: inhibitors of human DNA polymerase beta. Potency, µM (titrated, usually from 114 µM), inactives show top-dose activity change, negative = inhibition, actives largely listed as inhibitors. hit rate 1.3% among 340,000. Pol beta primer extension/strand displacement, fluorescence kinetic. P06746; further: on the % scale 0 is the no-effect control and ±100 the full control effect
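Pol beta (10 nM) was preincubated with compound for 15 min at room temperature. The reaction was then started with 50 nM substrate and read immediately and after a further 10 min at room temperature.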
Pol kappa inh-1: inhibitors of human DNA polymerase kappa; purified Pol kappa, fluorescent DNA synthesis assay, 10 min; Potency, µM (titrated, usually from 107 µM), without a hit: at the highest dose activity, negative = inhibition, usual class: inhibitors; hit rate 0.53% among 400,000; further: on the % scale 0 is the no-effect control and ±100 the full control effect
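Pol kappa 10 nM + cpd, 15 min RT; start w/ substrate 50 nM final; fluorescence kinetic read, 0 and 10 min. Neg ctrl: buffer, no enzyme.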
Pol eta inh-1: inhibitors of human DNA polymerase eta. recombinant Pol eta, fluorescent DNA replication assay. Potency, µM (highest dose often 114 µM), for inactives: at the highest dose activity change, negative = inhibition, most hits filed as inhibitors. hit rate 1.2% among 390,000; further: on the % scale 0 is the no-effect control and ±100 the full control effect
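Fluorescent replication assay: 50 nM final substrate added after a 15 min room-temperature compound preincubation with 10 nM enzyme. Signal taken at 0 min and again at 10 min.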
WRN inhibitor: inhibitors of human WRN helicase. Q14191. WRN helicase unwinding, fluorescent forked duplex, kinetic. Potency, µM (highest dose often 114 µM), without a hit: at the top dose activity change, negative = inhibition, hits mostly inhibitors. hit rate 0.46% among 360,000. AID 651768; further: on the % scale 0 is the no-effect control and ±100 the full control effect; nearly all actives have a fitted effect of over 55% in size
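Kinetic fluorescence helicase assay: unwinding of a quenched forked DNA duplex (100 nM final) with 2 mM ATP final raises red fluorescence (525/598 nm). Compounds sat 15 min at room temperature with 20 nM WRN beforehand.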
FEN1 inh-1: inhibitors of human flap endonuclease 1; hit rate 0.35% among 390,000; AID 588795; P39748; Recombinant FEN1 flap cleavage, fluorescence, 15 min; Potency, µM (series often up to 114 µM), inactives show top-dose activity change, negative = inhibition, most hits filed as inhibitors; further: on the % scale 0 is the no-effect control and ±100 the full control effect; nearly all actives have a fitted effect of over 65% in size
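Nuclease activity of 10 nM FEN1 was measured after 15 min of room-temperature exposure to titrated compounds, by adding 50 nM flap substrate and reading plates at 0 and 15 min.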
PGK validate: TbPGK inhibition, hit validation; hit rate 79% among 500; shares compounds with Pol kappa inh-1; Potency, µM (series often up to 57.5 µM), without a hit: top-dose activity change, negative = inhibition, actives largely listed as inhibitors; TbPGK coupled GAPDH assay, Kinase-Glo luminescence; AID 686980; further: on the % scale 0 is the no-effect control and ±100 the full control effect; nearly all actives have a fitted effect of over 65% in size
Target sequence (P07378 whole entry, looked up): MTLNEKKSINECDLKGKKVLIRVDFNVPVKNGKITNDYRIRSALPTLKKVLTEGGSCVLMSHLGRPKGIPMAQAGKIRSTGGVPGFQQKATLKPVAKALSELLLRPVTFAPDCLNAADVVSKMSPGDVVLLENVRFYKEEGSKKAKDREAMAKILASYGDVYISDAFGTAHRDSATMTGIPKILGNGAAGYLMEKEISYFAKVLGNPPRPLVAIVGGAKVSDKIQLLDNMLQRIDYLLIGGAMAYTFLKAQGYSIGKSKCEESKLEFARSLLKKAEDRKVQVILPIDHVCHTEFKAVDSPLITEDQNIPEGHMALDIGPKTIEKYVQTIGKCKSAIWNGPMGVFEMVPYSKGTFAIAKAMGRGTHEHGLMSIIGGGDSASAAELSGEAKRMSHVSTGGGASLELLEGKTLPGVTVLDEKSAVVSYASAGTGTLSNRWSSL
POLI cherry-pick: Human Pol iota inhibitor confirmatory assay; shares compounds with Pol kappa inh-1; hit rate 77% among 1,500; Potency, µM, actives largely listed as inhibitors; Pol iota primer extension, TAMRA/BHQ fluorescence
Pol kappa inh-2: confirmation of human DNA polymerase kappa inhibitors. shares compounds with Pol eta inh-1. purified Pol-kappa, fluorescent strand-displacement substrate. Potency, µM, hits mostly inhibitors. hit rate 76% among 920. AID 720501
Pol eta inh-2: confirmation of human DNA polymerase eta inhibitors; shares compounds with Pol eta inh-1; Potency, µM, usual class: inhibitors; hit rate 64% among 2,600; Pol eta primer extension, TAMRA/BHQ fluorescence, 10 min
FEN1 inh-2: confirmation of human FEN1 inhibitors; FEN1 flap cleavage, TAMRA/BHQ2 fluorogenic DNA substrate; shares compounds with FEN1 inh-1; hit rate 79% among 880; Potency, µM, actives largely listed as inhibitors; further: nearly all actives have a fitted effect of over 60% in size
Numbers without * were called inactive; u = inconclusive; x = no result given; [ ] = dose if it differs, or a comment. The call rests on the fitted dose curve; in most records, active means well fitted curve in the direction sought with a large enough effect; inconclusive means small, poorly fitted or top-dose-only effect, or another doubt; inactive means no such curve, though single readings can be large; an effect the other way counts as inactive or inconclusive. Potency means the concentration at half of the fitted maximal effect.

SMILES | Pol iota inh | Pol beta inh | Pol kappa inh-1 | Pol eta inh-1 | WRN inhibitor | FEN1 inh-1 | POLI cherry-pick | Pol eta inh-2 | FEN1 inh-2 | others
O=C1CSC(c2cccnc2)N1c1ccccc1 (stereo not drawn) | -4% | -2% | -16% | 3% | -4% | 18% | x | x | x
Cc1cc[n+](-c2[nH]c(=O)sc2/C=N/N=C(\[O-])c2ccccc2)cc1 | 25µM* | 14µM* | u | u | u | -32% | 38* | 27* | 67*
CCOC(=O)C1=C(C)NC2(O)c3ccccc3C(=O)C12O (stereo not drawn) | 2% | 3% | 1% | -14% | 3% | -8% | x | x | x
Cc1ccc2c(N)c(C)ccc2c1 | 14% | 15% | -10% | -4% | -28% | -6% | x | x | x
N#C/C(=C\c1ccco1)c1nc2ccccc2s1 | 110% | 2% | -6% | -19% | 8% | 12% | x | x | x
CCOC(=O)c1sc(=S)n(-c2ccccc2)c1C | 2% | -4% | 5% | -22% | -12% | -17% | x | x | x
CNC(=O)C1CCC(Cn2c(=O)c3sccc3n(CC(=O)Nc3cc(C)cc(C)c3)c2=O)CC1 (stereo not drawn) | 3% | 2% | 6% | 3% | x | 24% | x | x | x | PGK validate=-28%
COc1cc(/C=C(\C#N)C(=O)Nc2cccc(C(=O)O)c2)ccc1OCc1ccc(Cl)cc1 | u | 10µM* | u | 56µM* | -5%[11.6 µM] | u | u | x | 76*
O=C1NN(c2ccc(Cl)cc2)C(=O)/C1=C\c1ccc(-c2cccc(C(=O)O)c2)o1 | 8.9µM* | 10µM* | 20µM* | 4.5µM* | u | 50µM* | 21* | 17* | 67*
O=C(CSc1ncc2c(n1)-c1ccccc1N(Cc1ccccc1)S2(=O)=O)Nc1ccccc1 | 9% | 9% | -6% | 6% | x | 2% | x | x | x
c1ccc(OCc2nn3c(-c4n[nH]c5c4CCC5)nnc3s2)cc1 | u | u | -26% | u | -25% | -1% | x | x | x
COc1c(O)c(=O)n2c3ccccc3c3ccnc1c32 | u | x | -14% | -26% | -19% | 11µM* | 4.7* | x | x
Cc1ccccc1N=C1Nc2ccc(Cl)cc2N[C@]12C[C@H]1CCCC(=O)N3CC[C@@H](C2)[C@@H]13 | 13% | x | 6% | x | x | u | x | x | x
CC(C)(C)OC(=O)NS(=O)(=O)NOCc1ccccc1 | 7% | x | 14% | x | x | 3% | x | x | x
Cc1c(CCC(=O)O)c(=O)oc2c(C)c3occ(-c4ccc(Br)cc4)c3cc12 | 143% | 43% | -5% | 18µM* | 63µM* | -19% | 34* | u | u
O=C1NC(=O)/C(=C/c2ccc(-c3cccc([N+](=O)[O-])c3)o2)S1 | u | 1% | -2% | 22µM* | 32µM* | u | x | u | u | PGK validate=18µM*
O=C(O)c1cccc(S(=O)(=O)Nc2ccc([N+](=O)[O-])cc2O)c1 | u | 13% | u | -1% | -20% | 14% | x | x | x
CC(NC1=CC(=O)c2cccnc2C1=O)C(O)c1ccccc1 (stereo not drawn) | 4.5µM* | x | -9% | 16µM* | u | u | 19* | 24* | u
Oc1cc2c(cc1O)C1c3ccc(O)c(O)c3OCC1(O)C2 (stereo not drawn) | 7.9µM* | 13µM* | 0.18µM* | 7.1µM* | 28µM* | 35µM* | 24* | 27* | u | PGK validate=5.8µM*
CCC(NC(C)C)C(O)c1ccc(O)c(O)c1 (stereo not drawn) | u | 22% | 8%[60.1 µM] | -7% | x | u | x | x | x
Cc1ccc(S(=O)(=O)N2CCN(c3cc(-c4cccs4)nc4ccccc34)CC2)cc1 | 1% | x | -22% | x | x | 1% | x | x | x
COc1ccc(Cl)cc1NC(=O)Cn1cnc2sc(C)c(S(=O)(=O)N3CCN(c4ccccc4OC)CC3)c2c1=O | 17% | 28% | 3% | -23% | x | -2% | x | x | x
O=C(NCCN1CCCCC1)c1ccc(Cn2c(SCc3ccc(F)cc3)nc3cccnc32)cc1 | 19% | 26% | 6% | -20% | x | -1% | x | x | x
COc1cc(/C=C2\SC(=O)N(CC(=O)Nc3cccc(C)c3)C2=O)cc([N+](=O)[O-])c1O | u | 8% | -17% | 22µM* | u | u | 75* | 48* | 76* | PGK validate=u
CCN(CC)c1cc(C)c(/C=C/c2ccnc3ccccc23)cc1C | 6% | x | -9% | x | x | u | x | x | x
SMILES | Pol iota inh | Pol beta inh | Pol kappa inh-1 | Pol eta inh-1 | WRN inhibitor | FEN1 inh-1 | POLI cherry-pick | Pol eta inh-2 | FEN1 inh-2 | others
Nc1ncnc2oc(-c3ccco3)c(-c3ccco3)c12 | u | 6.3µM* | 25µM* | 40µM* | u | 35µM* | 42* | 85* | 60*
O=c1c(=O)n(O)c2ccccc2n1O | -26% | 9% | 1% | -6% | 3% | 0.79µM* | u | x | 1.3*
Cc1ccc(/C=C/c2nc3sc(C(=O)O)c(C)c3c(=O)[nH]2)cc1[N+](=O)[O-] | 1% | u | -7% | 40µM* | u | 2% | 30* | u | 76*
Cc1noc2nc(C(=O)O)nc(N3CCCCC3)c12 | -9% | 26% | 3% | -12% | x | -9% | x | x | x
COc1ccc2c([N+](=O)[O-])c(Cl)[nH]c2c1 | 11µM* | -20% | 50µM* | 20µM* | -20%[11.6 µM] | 18µM* | 38* | 27* | 34*
O=C(C[n+]1cccc2cccc(O)c21)c1ccc(Br)cc1 | 24% | x | 6% | x | x | 18% | x | x | x
NC(=O)C1CCCN1C(=O)C(Cc1cnc[nH]1)NC(=O)C1CCC(=O)N1 (stereo not drawn) | x | x | 12%[60.1 µM] | x | x | x | x | x | x
O=C(O)c1ccccc1NS(=O)(=O)c1ccc(N/N=C/c2ccc(O)c(O)c2)c([N+](=O)[O-])c1 | 7.9µM* | x | 32µM* | 2.5µM* | 11µM* | 28µM* | 27* | 30* | 48* | PGK validate=10µM*;Pol kappa inh-2=17*
CC(C)=CCC/C(C)=C/COc1c2ccoc2cc2oc(=O)ccc12 | -26% | x | 4% | x | x | 1% | x | x | x
